The full data set covers some 8,800 targets. This sample favours those with a hit. About 0.5% of all pairs of compound and target were hits. A number with no mark means an inactive call.
Columns and labels:
Assay in all cases: log2 fold change, soluble protein after heating vs DMSO (PISA); higher = thermal stabilisation; K562 lysate, 10 uM; active = over 0.2 and 3.5 SD of the protein, either way, in both replicates (recomputed)
alvocidib = compound: CN1CC[C@H](c2c(O)cc(O)c3c(=O)cc(-c4ccccc4Cl)oc23)[C@H](O)C1 [alvocidib]
Method in brief: (§1)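 A 30 min treatment with 10 μM compound was applied to crude K562 extract at 1 mg/mL protein in PBS pH 7.4 with 1 mM MgCl2. Heating for 3 min spanned 48°C-58°C, after which aliquots were pooled, adjusted to 0.5% NP-40 at 4°C and spun at 21,000xg for 90 min. TMTpro 16plex LC-MS/MS of the supernatant, with channel sums equalised, gave values recorded as log-two fold change in thermal stability against solvent controls, from duplicates.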

Tubastatin A = compound: CN1CCc2c(c3ccccc3n2Cc2ccc(C(=O)NO)cc2)C1 [Tubastatin A]
Method in brief: as §1

[1] = compound: CNC(=O)C1=CC=CC=C1NC2=NC(=NC=C2Cl)NC3=C(C=C(C=C3)N4CCOCC4)OC
Method in brief: as §1

defactinib = compound: CNC(=O)c1ccc(Nc2ncc(C(F)(F)F)c(NCc3nccnc3N(C)S(C)(=O)=O)n2)cc1 [defactinib]
Method in brief: as §1

[2] = compound: CNc1nc(-c2ccc3c(N)n[nH]c3c2)cc(N2C[C@@H](C(=O)NC3CCCCC3)CC[C@H]2C)n1
Method in brief: as §1

encorafenib = compound: COC(=O)N[C@@H](C)CNc1nccc(-c2cn(C(C)C)nc2-c2cc(Cl)cc(NS(C)(=O)=O)c2F)n1 [encorafenib]
Method in brief: as §1

[3] = compound: COC(=O)[C@H](CCSC)NC(=O)C1=C(C=C(C=C1)NC[C@H](CS)N)C2=CC=CC=C2
Method in brief: as §1

alisertib = compound: COc1cc(Nc2ncc3c(n2)-c2ccc(Cl)cc2C(c2c(F)cccc2OC)=NC3)ccc1C(=O)O [alisertib]
Method in brief: as §1

[4] = compound: COc1cc2nc(-c3cc(F)ccc3O)nc(N[C@@H]3CNC[C@H]3C(C)(C)O)c2cc1OC
Method in brief: as §1

gefitinib = compound: COc1cc2ncnc(Nc3ccc(F)c(Cl)c3)c2cc1OCCCN1CCOCC1 [gefitinib]
Method in brief: as §1

Sequence of UniProt Q9UKA4 (Q9UKA4 whole entry, looked up): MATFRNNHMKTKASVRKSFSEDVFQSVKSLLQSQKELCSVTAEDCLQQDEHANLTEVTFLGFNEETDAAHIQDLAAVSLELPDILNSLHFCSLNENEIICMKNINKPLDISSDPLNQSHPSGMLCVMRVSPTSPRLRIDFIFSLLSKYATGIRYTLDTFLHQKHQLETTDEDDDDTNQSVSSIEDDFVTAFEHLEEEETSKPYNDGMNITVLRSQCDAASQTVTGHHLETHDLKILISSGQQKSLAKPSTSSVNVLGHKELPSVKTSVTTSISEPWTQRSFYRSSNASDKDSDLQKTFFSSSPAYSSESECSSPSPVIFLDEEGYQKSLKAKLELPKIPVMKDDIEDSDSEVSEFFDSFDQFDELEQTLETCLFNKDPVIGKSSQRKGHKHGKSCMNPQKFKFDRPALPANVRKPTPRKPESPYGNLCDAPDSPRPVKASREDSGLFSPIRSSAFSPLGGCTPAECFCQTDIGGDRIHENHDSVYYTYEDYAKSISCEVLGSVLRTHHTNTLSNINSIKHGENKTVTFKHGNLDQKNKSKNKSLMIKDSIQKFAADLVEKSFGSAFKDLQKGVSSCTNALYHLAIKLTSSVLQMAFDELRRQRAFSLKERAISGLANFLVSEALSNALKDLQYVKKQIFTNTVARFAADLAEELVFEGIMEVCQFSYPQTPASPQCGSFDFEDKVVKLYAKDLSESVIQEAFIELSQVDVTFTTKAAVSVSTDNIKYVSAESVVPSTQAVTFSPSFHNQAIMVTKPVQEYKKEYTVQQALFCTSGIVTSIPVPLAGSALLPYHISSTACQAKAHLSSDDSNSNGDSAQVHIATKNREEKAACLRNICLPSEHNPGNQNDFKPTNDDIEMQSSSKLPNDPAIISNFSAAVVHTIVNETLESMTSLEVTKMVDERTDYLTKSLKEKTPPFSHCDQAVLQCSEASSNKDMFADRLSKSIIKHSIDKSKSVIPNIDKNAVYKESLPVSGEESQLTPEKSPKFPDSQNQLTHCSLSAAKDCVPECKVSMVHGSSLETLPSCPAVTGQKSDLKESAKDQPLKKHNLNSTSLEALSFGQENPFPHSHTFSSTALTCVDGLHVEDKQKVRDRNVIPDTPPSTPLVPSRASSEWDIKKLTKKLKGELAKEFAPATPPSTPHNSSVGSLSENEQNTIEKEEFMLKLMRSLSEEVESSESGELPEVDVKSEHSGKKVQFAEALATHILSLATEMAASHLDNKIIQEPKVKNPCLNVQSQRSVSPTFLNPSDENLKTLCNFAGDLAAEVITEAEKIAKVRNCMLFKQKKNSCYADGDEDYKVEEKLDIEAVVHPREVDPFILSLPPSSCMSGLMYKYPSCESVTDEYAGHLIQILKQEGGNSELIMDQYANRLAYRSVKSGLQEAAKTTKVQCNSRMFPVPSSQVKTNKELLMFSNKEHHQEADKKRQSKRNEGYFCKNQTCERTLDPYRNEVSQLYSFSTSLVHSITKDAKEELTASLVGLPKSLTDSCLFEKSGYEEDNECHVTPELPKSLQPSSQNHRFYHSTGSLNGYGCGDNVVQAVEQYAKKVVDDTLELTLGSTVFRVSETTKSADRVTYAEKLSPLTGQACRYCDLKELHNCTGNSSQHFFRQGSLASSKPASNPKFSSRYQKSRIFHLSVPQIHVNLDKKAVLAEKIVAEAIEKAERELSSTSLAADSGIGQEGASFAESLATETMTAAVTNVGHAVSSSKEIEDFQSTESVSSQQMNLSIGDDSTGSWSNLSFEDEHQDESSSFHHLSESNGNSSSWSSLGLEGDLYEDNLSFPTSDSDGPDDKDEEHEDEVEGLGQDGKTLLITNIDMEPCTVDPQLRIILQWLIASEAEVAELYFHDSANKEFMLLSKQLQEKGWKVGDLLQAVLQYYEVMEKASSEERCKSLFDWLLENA
Sequence of UniProt P11310 (P11310 whole entry, looked up): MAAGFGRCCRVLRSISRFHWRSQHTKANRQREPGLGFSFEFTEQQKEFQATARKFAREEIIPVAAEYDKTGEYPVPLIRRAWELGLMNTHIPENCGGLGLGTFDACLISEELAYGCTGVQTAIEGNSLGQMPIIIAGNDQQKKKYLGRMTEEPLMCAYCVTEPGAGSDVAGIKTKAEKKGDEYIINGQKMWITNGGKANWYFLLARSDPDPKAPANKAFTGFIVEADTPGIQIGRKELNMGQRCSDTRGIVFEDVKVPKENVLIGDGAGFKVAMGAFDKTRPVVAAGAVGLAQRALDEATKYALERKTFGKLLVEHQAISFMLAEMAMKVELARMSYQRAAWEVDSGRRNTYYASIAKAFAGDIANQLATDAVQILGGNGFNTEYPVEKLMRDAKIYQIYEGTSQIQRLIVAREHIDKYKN
Sequence of UniProt Q15067 (Q15067 whole entry, looked up): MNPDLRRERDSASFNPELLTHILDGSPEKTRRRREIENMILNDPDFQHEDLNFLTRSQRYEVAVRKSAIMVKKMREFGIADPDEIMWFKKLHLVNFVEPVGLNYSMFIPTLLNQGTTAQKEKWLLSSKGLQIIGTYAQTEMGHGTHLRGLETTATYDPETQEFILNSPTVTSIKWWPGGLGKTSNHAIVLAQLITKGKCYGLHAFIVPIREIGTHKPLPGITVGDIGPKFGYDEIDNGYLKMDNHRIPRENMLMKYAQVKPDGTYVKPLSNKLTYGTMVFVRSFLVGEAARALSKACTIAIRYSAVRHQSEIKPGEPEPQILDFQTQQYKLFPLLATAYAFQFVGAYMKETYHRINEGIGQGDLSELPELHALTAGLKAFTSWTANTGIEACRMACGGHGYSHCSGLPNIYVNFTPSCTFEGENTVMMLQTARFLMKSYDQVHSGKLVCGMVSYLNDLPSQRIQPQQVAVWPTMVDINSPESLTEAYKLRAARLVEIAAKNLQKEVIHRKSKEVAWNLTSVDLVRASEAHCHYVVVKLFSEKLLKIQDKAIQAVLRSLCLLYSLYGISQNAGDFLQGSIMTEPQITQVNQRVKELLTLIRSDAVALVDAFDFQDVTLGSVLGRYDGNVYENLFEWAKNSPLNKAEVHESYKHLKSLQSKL
Sequence of UniProt O14727 (O14727 whole entry, looked up): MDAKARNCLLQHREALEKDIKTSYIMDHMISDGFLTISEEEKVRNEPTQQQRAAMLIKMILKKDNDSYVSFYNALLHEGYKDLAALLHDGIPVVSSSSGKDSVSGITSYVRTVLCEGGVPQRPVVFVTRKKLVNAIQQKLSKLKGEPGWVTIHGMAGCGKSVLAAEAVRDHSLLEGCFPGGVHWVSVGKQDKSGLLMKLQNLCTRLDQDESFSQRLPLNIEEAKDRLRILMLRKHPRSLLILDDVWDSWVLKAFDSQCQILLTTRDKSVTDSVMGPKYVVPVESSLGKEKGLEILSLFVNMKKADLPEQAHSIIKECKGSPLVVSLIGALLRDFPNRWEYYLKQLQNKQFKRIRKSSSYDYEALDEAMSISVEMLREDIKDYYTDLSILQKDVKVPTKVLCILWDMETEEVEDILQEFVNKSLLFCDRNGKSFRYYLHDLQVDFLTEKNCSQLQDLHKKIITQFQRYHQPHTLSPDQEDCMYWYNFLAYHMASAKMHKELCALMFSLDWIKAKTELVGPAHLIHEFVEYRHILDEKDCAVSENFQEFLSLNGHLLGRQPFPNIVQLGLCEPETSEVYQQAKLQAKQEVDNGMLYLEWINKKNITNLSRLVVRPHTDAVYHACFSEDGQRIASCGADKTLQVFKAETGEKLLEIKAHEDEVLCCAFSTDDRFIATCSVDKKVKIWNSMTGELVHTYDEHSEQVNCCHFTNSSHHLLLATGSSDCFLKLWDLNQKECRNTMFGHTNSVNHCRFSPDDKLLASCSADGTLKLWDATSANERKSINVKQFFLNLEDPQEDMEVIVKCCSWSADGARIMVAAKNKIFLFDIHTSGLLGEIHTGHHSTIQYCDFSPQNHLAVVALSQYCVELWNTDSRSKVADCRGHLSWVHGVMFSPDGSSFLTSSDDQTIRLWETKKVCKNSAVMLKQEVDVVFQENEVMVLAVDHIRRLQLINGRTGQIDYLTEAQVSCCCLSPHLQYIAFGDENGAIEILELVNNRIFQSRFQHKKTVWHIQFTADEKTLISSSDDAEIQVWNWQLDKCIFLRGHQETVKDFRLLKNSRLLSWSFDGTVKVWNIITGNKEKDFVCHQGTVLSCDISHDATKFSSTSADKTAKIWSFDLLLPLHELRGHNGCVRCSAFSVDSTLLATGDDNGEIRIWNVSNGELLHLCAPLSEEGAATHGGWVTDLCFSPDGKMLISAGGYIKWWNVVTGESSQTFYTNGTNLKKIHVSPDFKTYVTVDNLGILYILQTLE
Sequence of UniProt Q9BTT0 (Q9BTT0 whole entry, looked up): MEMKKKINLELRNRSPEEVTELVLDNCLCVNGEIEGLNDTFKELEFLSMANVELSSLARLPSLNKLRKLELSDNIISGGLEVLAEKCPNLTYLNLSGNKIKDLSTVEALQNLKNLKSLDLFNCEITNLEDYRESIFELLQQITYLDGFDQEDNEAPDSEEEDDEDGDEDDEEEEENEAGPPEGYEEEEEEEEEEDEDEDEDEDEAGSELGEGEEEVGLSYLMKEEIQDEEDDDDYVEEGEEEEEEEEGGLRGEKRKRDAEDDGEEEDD
Sequence of UniProt Q8N2K0 (Q8N2K0 whole entry, looked up): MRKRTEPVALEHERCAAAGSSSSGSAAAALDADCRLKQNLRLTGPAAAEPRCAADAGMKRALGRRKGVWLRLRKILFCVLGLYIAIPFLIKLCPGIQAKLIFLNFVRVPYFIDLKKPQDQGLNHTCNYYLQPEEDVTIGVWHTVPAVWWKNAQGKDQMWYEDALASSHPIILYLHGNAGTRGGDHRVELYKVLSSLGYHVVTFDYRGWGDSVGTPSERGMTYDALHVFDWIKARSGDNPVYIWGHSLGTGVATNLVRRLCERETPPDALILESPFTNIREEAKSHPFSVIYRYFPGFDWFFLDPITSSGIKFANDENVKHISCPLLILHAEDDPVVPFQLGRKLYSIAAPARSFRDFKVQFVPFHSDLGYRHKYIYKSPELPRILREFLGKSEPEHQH
Sequence of UniProt P40616 (P40616 whole entry, looked up): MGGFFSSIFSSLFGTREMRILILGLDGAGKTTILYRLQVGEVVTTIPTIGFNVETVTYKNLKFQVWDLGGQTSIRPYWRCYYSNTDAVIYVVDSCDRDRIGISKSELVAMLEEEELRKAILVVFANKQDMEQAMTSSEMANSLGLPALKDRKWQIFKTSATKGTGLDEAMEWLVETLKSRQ

Target | log2 fold change (alvocidib) | log2 fold change (Tubastatin A) | log2 fold change [1] | log2 fold change (defactinib) | log2 fold change [2] | log2 fold change (encorafenib) | log2 fold change [3] | log2 fold change (alisertib) | log2 fold change [4] | log2 fold change (gefitinib)
ARL1 (UniProt P40616) | -0.017 | -0.025 | 0.079 | 0.001 | 0.088 | 0.111 | -0.293 (active) | 0.081 | 0.053 | 0.057
ARHGEF1 (UniProt M0QZR4) | 0.011 | -0.085 | 0.016 | -0.005 | -0.016 | 0.022 | 0.063 | 0.001 | -0.01 | -0.014
ANP32E (UniProt Q9BTT0) | 0 | 0.079 | -0.007 | -0.018 | 0.056 | -0.037 | -0.008 | -0.019 | 0.007 | -0.061
ARHGAP25 isoform 4 (UniProt P42331) | -0.032 | -0.122 | 0.04 | 0.055 | 0.054 | -0.009 | 0.038 | 0.012 | -0.004 | -0.009
ABHD12 isoform 2 (UniProt Q8N2K0) | 0.02 | 0.001 | 0.039 | -0.004 | 0.003 | 0.046 | -0.018 | -0.031 | -0.03 | -0.045
ALDH1L2 (UniProt Q3SY69) | -0.04 | -0.03 | -0.028 | -0.04 | -0.021 | -0.002 | 0.288 (active) | -0.039 | 0.039 | 0.017
ANXA1 (UniProt P04083) | -0.025 | -0.005 | -0.021 | -0.007 | -0.055 | -0.021 | 0.028 | 0.001 | 0.008 | -0.012
APOBEC3C (UniProt Q9NRW3) | -0.019 | -0.121 | 0.018 | 0.013 | -0.007 | 0.047 | -0.067 | 0.009 | 0.003 | -0.005
ARFGAP1 (UniProt Q8N6T3) | -0.001 | -0.008 | 0.105 | 0.115 | 0.025 | 0.355 | -0.054 | 0.245 | 0.097 | 0.209
APAF1 (UniProt O14727) | -0.006 | -0.174 | -0.026 | -0.015 | 0.008 | -0.017 | 0.129 | -0.027 | 0.061 | 0.017
ADD1 isoform 3 (UniProt P35611) | 0.016 | 0.007 | -0.013 | 0.015 | 0.031 | 0.004 | -0.034 | 0.03 | 0.006 | -0.01
ACYP1 (UniProt P07311) | 0.084 | 0.008 | -0.002 | 0.014 | -0.018 | -0.018 | -0.016 | 0.012 | -0.008 | 0.026
ALDH1B1 (UniProt P30837) | 0.168 | 0.01 | 0.233 (active) | -0.029 | 0.007 | -0.008 | 0.127 | -0.002 | 0.006 | -0.026
AK2 (UniProt P54819) | -0.003 | 0.05 | -0.019 | 0.016 | 0.033 | -0.025 | -0.018 | 0.008 | -0.025 | 0.019
ASB6 (UniProt Q9NWX5) | 0.097 | 0.014 | -0.006 | 0.019 | 0.099 | -0.1 | 0.174 | -0.001 | 0.073 | -0.046
AK1 (UniProt P00568) | 0.154 | 0.009 | -0.034 | -0.035 | -0.007 | -0.036 | -0.07 | 0 | 0.013 | -0.019
ARHGAP6 (UniProt O43182) | 0.003 | -0.201 | 0.129 | 0.012 | -0.017 | 0.06 | 0.063 | 0.017 | -0.012 | -0.069
ASNS (UniProt P08243) | 0.019 | -0.025 | -0.036 | 0.006 | 0.027 | -0.009 | -0.12 | 0.019 | 0.009 | 0.004
ANKRD54 (UniProt Q6NXT1) | -0.019 | -0.095 | 0.121 | 0.022 | 0.042 | 0.082 | -0.147 | 0.006 | -0.011 | 0.002
AKAP11 (UniProt Q9UKA4) | 0.032 | 0.026 | 0.001 | 0.093 | -0.01 | -0.03 | 0.144 | -0.022 | -0.119 | -0.114
AP4B1 (UniProt Q9Y6B7) | -0.053 | -0.021 | -0.051 | -0.001 | 0.041 | 0.057 | -0.01 | -0.014 | -0.121 | 0.031
AKR1B1 (UniProt P15121) | 0.033 | 0.023 | -0.003 | -0.01 | -0.072 | 0.019 | 0.009 | 0.015 | -0.008 | -0.016
ACOX1 isoform 2 (UniProt Q15067) | -0.049 | 0.041 | 0.012 | 0.012 | 0.017 | -0.015 | -0.255 (active) | 0 | 0.01 | 0.018
ARL15 (UniProt Q9NXU5) | 0.177 | -0.002 | -0.013 | -0.013 | -0.021 | 0.037 | -0.211 | 0.005 | 0 | -0.057
ACAA1 (UniProt P09110) | -0.027 | 0.043 | 0.008 | 0.008 | 0.093 | -0.021 | 0.012 | -0.035 | 0.01 | 0.015
ACADM isoform 2 (UniProt P11310) | -0.022 | -0.012 | 0.046 | -0.01 | 0.386 (active) | -0.032 | 0.13 | 0.062 | 0.09 | -0.024
AKAP8L (UniProt Q9ULX6) | -0.003 | -0.183 | 0.008 | 0.003 | -0.109 | 0.059 | -0.032 | 0.043 | 0.011 | 0.009
